The list is not random: actives were taken first. Their share in the collection is about 3.5%.
TEAD-YAP block: TEAD-YAP interaction inhibition | HEK-TIYL cells, TEAD-Gal4/YAP UAS-luciferase luminescence | inhibition, % at 9.12 µM | actives 1.4% (n = 640,000) | AID 1259422; in the data active means inhibition above about 32%;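 further: 0% = median of test compound wells and 100% = reference inhibitor wells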
GPR151 activ: human GPR151 activation. AID 1508602. activation, % at 11.2 µM. PathHunter beta-arrestin GPR151 cells, luminescence. Q8TDV0. actives 1% (n = 650,000); in the data active means activation above about 4.9%;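 further: 0% = median of compound wells and 100% = cells with positive control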
FBW7 activator: activators of human E3 ligase FBW7; normalized activity (activation), % at 26.1 µM; AlphaScreen FBW7–phospho-cyclin E peptide binding, activator screen; Q969H0; actives 0.13% (n = 650,000); in the data active means normalized activity above about 1.9%;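 further: purified mutant Fbw7 with reduced substrate affinity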
MITF inh: blocks human microphthalmia-associated transcription factor. AlphaScreen MITF homodimerization, bead proximity signal. O75030. inhibition, % at 2.6 µM. actives 0.91% (n = 650,000); in the data active means inhibition above about 50%;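 further: 0% = vehicle wells with protein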
GPR151 conf act: human GPR151 activation, confirmation screen; shares compounds with GPR151 activ; GPR151 PathHunter beta-arrestin cells, luminescence, 90 min; % of EA-reagent control over plate median; activation, % at 11.2 µM; 6,700 tested, under 10 active;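 active means mean percent activation across replicates above the confirmation screen cutoff of 4.91%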
GPR119 ag: counter-screen for GPR151 activators: effect on human GPR119; shares compounds with GPR151 activ; GPR119 PathHunter beta-arrestin cells, luminescence, 90 min; 0 = compound-well median, 100 = enzyme-acceptor control; activation, % at 11.2 µM; actives 0.3% (n = 6,700);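 active means mean percent activation in the counterscreen above 29.09%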;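 further: counterscreen on off-target GPR119 to flag nonselective hits from the GPR151 activator screen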
Target sequence (Q8TDV5 whole entry, looked up): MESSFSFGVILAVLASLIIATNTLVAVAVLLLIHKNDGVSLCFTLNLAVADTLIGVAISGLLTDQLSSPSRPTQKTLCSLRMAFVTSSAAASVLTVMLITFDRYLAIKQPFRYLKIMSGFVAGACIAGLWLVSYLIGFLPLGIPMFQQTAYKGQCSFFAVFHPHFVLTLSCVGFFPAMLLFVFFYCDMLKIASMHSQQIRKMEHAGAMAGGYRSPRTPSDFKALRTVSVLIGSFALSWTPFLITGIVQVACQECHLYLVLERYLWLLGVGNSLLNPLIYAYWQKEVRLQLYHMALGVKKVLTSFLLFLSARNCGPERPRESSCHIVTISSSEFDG
* hit, by the source's call; . = no result given.

SMILES	TEAD-YAP block	GPR151 activ	FBW7 activator	MITF inh	GPR151 conf act	GPR119 ag
CCCCC1=CC2=C(c3ccco3)C(=O)C(C)(OC(=O)c3ccc(Cl)nc3)C(=O)C2=CO1 (stereo not drawn)	.	6.5*	-0.3	-7.0	-0.3	-16.1
Cn1nnc2cc(NC(=O)NCc3ccccc3)ccc21	-8.6	6.3*	0.3	10.5	-0.5	-3.5
CCCCCc1ccc(OCCOCCn2c[n+](C)c3ccccc32)c(CCCCC)c1	52.1*	4.9*	-0.2	-0.9	0.0	-0.8
Cc1c(NC(=O)C2C(C=C(Cl)Cl)C2(C)C)c(=O)n(-c2ccccc2)n1C (stereo not drawn)	4.4	-1.4	0.1	18.5	.	.
CC(C)CCN1CCNC(=O)C1CC(=O)NCC1(c2ccccc2)CCOCC1 (stereo not drawn)	5.3	6.1*	-0.1	9.7	1.4	4.8
Cc1ccccc1-n1c(O)c(C=NCCC2=CCCCC2)c(=O)[nH]c1=O	-16.4	3.2	0.9	-0.4	.	.
O=C(N/N=C/c1c[nH]c2ccccc12)c1cc(-c2ccccc2)n[nH]1	0.2	1.0	0.0	-10.1	.	.
O=c1c(O)c(-c2cc(Br)cc3c2OCOC3)oc2ccc(Cl)cc12	6.4	-0.2	0.2	11.8	.	.
CC(C)=CCN1CCN(Cc2cccc(OCCO)c2)CC1CCO (stereo not drawn)	0.1	-0.9	0.0	0.3	.	.
Cc1cnc(-c2ccc(C(=O)N3CCN(C)CC3)cc2)nc1NCc1cccnc1	3.7	-0.8	-0.2	8.0	.	.
COc1ccc(CCNC(=O)c2[nH]c(C)c(C(C)=O)c2C)cc1OC	-2.3	-0.9	-0.1	2.4	.	.
CC(C)CNC(=O)C(=O)NNC(=O)/C=C/c1ccccc1	0.4	1.3	-0.1	5.1	.	.
O=C1CCCC2=C1C(c1cccc(Br)c1)Nc1ccccc1N2 (stereo not drawn)	-2.0	-0.4	0.4	13.8	.	.
O=C(N[C@@H](Cc1ccccc1)C(=O)O)c1ccc(Cl)cc1Cl	0.8	5.0*	0.1	11.3	0.0	1.9
COc1cc(C)cc(CN2CCN(Cc3ccc4c(c3)OCO4)CC2)c1O	-11.2	5.3*	-0.1	-0.4	-0.4	7.3
COc1ccc2[nH]c(C)c(CN(C)C)c(=O)c2c1	14.6	0.0	0.0	-3.5	.	.
CN(C)CC(C)(C)CN(CCC#N)S(=O)(=O)c1cccc2nsnc12	-1.4	5.0*	0.0	13.6	0.4	0.3
Cc1cccc(NC(=O)CSc2ncccn2)c1	-14.9	2.9	-0.1	4.7	.	.
COCCOC(=O)c1c(N)sc(C(N)=O)c1C	3.0	8.5*	0.0	-4.4	-0.4	-2.7
O=C(CN1C(=O)c2ccccc2C1=O)Oc1c(-c2ccccc2)oc2ccccc2c1=O	-28.8	-0.4	-0.2	-6.2	.	.
CCCOc1ccc(NC(=O)C2CC(=O)N(CC)C(=Nc3ccc(C)c(C)c3)S2)cc1 (stereo not drawn)	-3.2	7.3*	0.1	8.0	2.7	12.9
CCN1C(=O)C2(C(C#N)=C(N)OC3=C2C(=O)CCC3)c2ccccc21 (stereo not drawn)	-3.2	-0.6	0.3	19.8	.	.
Oc1ccc(CCNc2nc(NCc3ccc4c(c3)OCO4)nc3c2ncn3C2CCCCC2)cc1	-0.1	17.2*	0.2	12.2	0.2	-2.4
O=C(CSc1nc2cc(C(=O)NCC3CCCO3)ccc2c(=O)n1Cc1ccco1)NC1CCCCC1 (stereo not drawn)	-0.8	5.2*	0.1	-9.0	-0.5	-2.4
COCCNC(=O)c1cccc(OC2CCN(Cc3cnc(SC)nc3)CC2)c1	2.8	7.9*	0.0	11.7	0.4	2.4
SMILES	TEAD-YAP block	GPR151 activ	FBW7 activator	MITF inh	GPR151 conf act	GPR119 ag
CCOC(CCn1c(SC(CC)C(=O)NCc2cccnc2)nc2ccccc2c1=O)OCC (stereo not drawn)	2.9	7.0*	0.2	-6.9	-1.5	-18.4
O=C(Nc1ccc(S(=O)(=O)Nc2ncccn2)cc1)C(c1ccccc1)c1ccccc1	-2.3	7.1*	1.4	21.0	0.6	-6.9
COCCNCc1nc2c(c(=O)n(C)c(=O)n2C)n1Cc1ccccc1Cl	-3.7	5.1*	-0.1	-4.1	0.4	15.4
COc1ccc(CCNc2nc(-c3ccc(N4CCOCC4)nc3)nc3c2ncn3-c2ccsc2)cc1	-0.7	1.3	0.3	-1.0	.	.
CCOC(=O)N1CCC(N(CCN(C)C)C(=S)Nc2cc(C)cc(C)c2)CC1	-10.4	7.7*	-0.1	-1.6	-0.1	4.4
CCCOc1ccc(-c2ccc(C(=O)O)cc2)cc1	-22.5	6.3*	0.0	7.8	-0.1	1.6
NC(=O)CC(c1ccccc1)c1ccc2c(c1)OCO2 (stereo not drawn)	12.2	6.4*	-0.1	-0.3	-0.1	6.2
CCOc1ccc(/C=N/Nc2ncc(Br)cn2)c(O)c1	-47.5	-1.0	-0.6	41.6	.	.
COc1cc(C=Nc2cc(C)on2)c(O)c([N+](=O)[O-])c1	1.4	-2.3	-0.1	3.8	.	.
O=S(=O)(c1ccc(NC(=S)N/N=C/c2ccc(O)c(O)c2)cc1)N1CCOCC1	9.6	-0.2	-0.2	-15.3	.	.
CNc1cc(N2CCCCC2)ccc1[N+](=O)[O-]	-4.8	-1.2	0.0	13.8	.	.
CC(C)C(NC(=O)c1ccccc1NC(=O)c1ccccc1)C(=O)N1CCCCC1 (stereo not drawn)	1.2	1.2	0.0	11.4	.	.
Cc1cccc(C2=N/C(=C\c3ccc(I)o3)C(=O)O2)c1	7.5	5.3*	-0.1	-10.5	0.1	-0.7
COc1ccc(/C(O)=C2/C(=O)C(=O)N(CCN3CCOCC3)C2c2ccc(C(C)(C)C)cc2)cc1 (stereo not drawn)	2.7	7.0*	-0.1	9.8	-0.7	-5.0
Nc1ccc(-c2ccc(N)cc2C(F)(F)F)c(C(F)(F)F)c1	3.1	5.6*	-0.3	-0.5	-0.5	-10.2
Cc1[nH]nc2c1C(c1ccc(OCc3ccccc3)cc1)C(C#N)=C(N)O2 (stereo not drawn)	-19.1	-0.1	0.1	7.9	.	.
CCn1c(SCC(=O)c2cccs2)nc2c1c(=O)n(C)c(=O)n2C	-3.0	5.3*	-0.1	-3.4	0.3	-0.8
OC(COCc1ccccc1)Cn1cnc2ccccc21 (stereo not drawn)	-4.6	1.8	0.2	1.5	.	.
CCn1c(=O)c2c(nc3n(CC)c(C)cn23)n(C)c1=O	6.9	0.7	0.0	-2.8	.	.
CC(=O)Nc1ccc(/C(C)=N\NC(=O)c2ccccc2O)cc1	-25.0	0.5	-0.1	-2.3	.	.
Cc1nc2ccccc2nc1CN1CCC(C2(CCC(C)C)NC(=O)NC2=O)CC1 (stereo not drawn)	8.5	0.6	0.7	14.6	.	.
CCSc1nc2sccn2c(=O)c1C(=O)Nc1cc(C(C)(C)C)nn1C	-4.2	5.0*	-0.1	5.8	1.1	3.2
CC(Oc1ccccc1)C(=O)Nc1ccccc1O (stereo not drawn)	-8.4	5.3*	0.1	12.3	-0.3	9.6
CC(O)CCc1nc2ccc([N+](=O)[O-])cc2[nH]1 (stereo not drawn)	-10.0	5.1*	-0.2	0.5	-0.5	-4.2
COCC(=O)NCC1CCC2(CCN(Cc3ccc(N(C)c4ccccc4)cc3)CC2)O1 (stereo not drawn)	3.5	1.0	-0.2	4.3	.	.
Oc1oc(-c2ccccc2Br)nc1C=Nc1ccc(I)cc1	-0.6	9.3*	0.0	5.9	0.3	1.7

High-throughput results (PubChem BioAssay)
